Screening data (PubChem BioAssay)
hERG WT inh: blocks the wildtype human KCNH2 potassium channel. Q12809. U2OS, BacMam KCNH2, thallium flux FluxOr; stronger effect = lower value. activity change, % at 1.84 µM. hit rate 0.37% among 340,000. AID 720551;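 active = maximum activity change below -70%; inconclusive = maximum activity change between -70% and -50%; inactive = maximum activity change above -50%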
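U2OS cells were transduced with wild-type KCNH2 virus (2.03 x 10^8 / mL) for 4 h at room temperature, then cultured overnight at 37 C. Thallium flux was read with FluxOr dye. Rate constants were normalized to DMSO controls.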
EPAC2 antag: EPAC2 (human) antagonism; hit rate 0.18% among 360,000; EPAC2 GEF exchange of Rap1B-BODIPY-GDP, fluorescence; Q8WZA2; Potency, µM (highest dose often 114 µM), usual class: inhibitors; also: nearly all actives have a fitted effect of over 45% in size
EPAC1 antag: EPAC1 (human) antagonism. Potency, µM (top dose mostly 115 µM), most hits filed as inhibitors. EPAC1 GEF assay, Rap1b-BODIPY-GDP exchange fluorescence. O95398. hit rate 0.14% among 360,000; also: nearly all actives have a fitted effect of over 50% in size
EPAC1 ag: agonists of human EPAC1; O95398; EPAC1 agonist qHTS, biochemical assay; response scale: 100% = response to 6.5 mM cAMP; Potency, µM (doses to about 154 µM), hits mostly activators; hit rate 0.073% among 360,000; also: nearly all actives have a fitted effect of over 60% in size
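Fluorescent GDP-exchange assay: 100 nM EPAC1 with 250 nM Rap1B preloaded with BODIPY-GDP and 50 uM GDP; compounds tested as concentration series, 5 min at room temperature, then read every 5 min for 30 min (ex 480/em 540 nm); normalized to 6.5 mM cAMP.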
EPAC2 ag: agonists of human EPAC2 (RAPGEF4). Q8WZA2. EPAC2 activation, biochemical qHTS; response scale: 100% = 6.5 mM cAMP response. Potency, µM (series often up to 154 µM), usual class: activators. hit rate 0.079% among 360,000. AID 720711; also: nearly all actives have a fitted effect of over 50% in size
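qHTS, titration series. 100 nM EPAC2 / 250 nM Rap1B-BODIPY-GDP / 50 uM GDP; RT; ex 480/em 540 nm, 5-min reads to 30 min. Norm. to 6.5 mM cAMP = activation.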
KCNH2 3.1 inh: KCNH2 3.1 (human) potassium channel inhibition; activity change, % (tested at about 1.8 µM); U2OS KCNH2 3.1, thallium flux FluxOr; stronger effect = lower value; hit rate 0.95% among 340,000;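 active = maximum activity change below -70%; inconclusive = maximum activity change from -70% to -50%; inactive = maximum activity change above -50%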;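 also: thallium influx rate constant from kinetic fluorescence after stimulation buffer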
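Channel expression came from 3.1 mutant virus (1.77 x 10^8 /mL) applied to suspended U2OS cells for 4 h. Flux was tracked with FluxOr dye plus Red40 quencher, and kinetic rate constants normalized to controls.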
A number is an active result; – = inactive; ? = inconclusive; · = no result given. The list is not random: actives were taken first. Their share in the collection is about 1.4%. Unless noted, calls follow the shape of the dose curve; as a rule, active = well fitted curve in the direction sought with a large enough effect; inconclusive = small, poorly fitted or top-dose-only effect, or another doubt; inactive = no such curve, though single readings can be large; an effect the other way counts as inactive or inconclusive.

SMILES	hERG WT inh	EPAC2 antag	EPAC1 antag	EPAC1 ag	EPAC2 ag	KCNH2 3.1 inh
COc1ccc(C(=O)Oc2ccc(/C=N/Nc3ccc(Cl)c(C(=O)O)c3)cc2OC)cc1	–	20µM	–	–	–	–
C#Cc1ccc(CN2CCN(CCc3ccccc3)C(CCO)C2)cc1 (stereo not given)	–	–	–	–	–	-74
CCOC(=O)c1c(N)nn(C(=O)C(C)C)c1-c1ccc(OC)cc1	–	–	–	–	–	–
COc1ccc(N(Cc2cc3cccc(C)c3[nH]c2=O)S(C)(=O)=O)cc1	–	–	–	–	–	-82
O=C(N/N=C/c1ccccn1)c1cccc([N+](=O)[O-])c1	–	–	–	–	–	–
S=c1nc(-c2ccccc2)[nH]c2ccc(Br)cc12	-73.4	–	–	–	–	–
CCOC(=O)[C@]12CCCC=C1N(CCC1=CCCCC1)C(=O)[C@H](CC(=O)NCc1ccccc1)C2	·	–	–	–	–	·
CC(=O)OCCCNc1cc(SCc2ccco2)c2nonc2c1[N+](=O)[O-]	–	–	?	–	–	–
C[C@@H]1CN([C@@H](C)CO)C(=O)CCCn2nncc2CO[C@H]1CN(C)C(=O)Nc1ccccc1F	–	–	–	–	–	–
COc1ccccc1C(=O)Nc1ccnn1C1CCN(CC2CC=CCC2)CC1 (stereo not given)	–	–	–	–	–	-80
CCCCSc1nc2sc3c(c2c(=O)[nH]1)CC(C)(CC)OC3 (stereo not given)	–	–	–	–	–	–
COc1ccc(Br)cc1CN(C)CC(O)COc1ccc(Br)cc1 (stereo not given)	–	–	–	–	–	-75
COc1ccc(CN(C)CC(O)COc2ccc(C(=O)c3ccccc3)cc2)c(OC)c1OC (stereo not given)	–	–	–	–	–	?
Cc1cc(NS(=O)(=O)c2ccc(Nc3nc(-c4sc(N)nc4C)cs3)cc2)no1	–	32µM	?	–	–	–
Cc1ccc(S(=O)(=O)NCC(=O)NCC(=O)N(C)Cc2ccc3ccccc3c2)cc1C	–	–	–	–	–	–
COC(=O)[C@@]12CCCCN1[C@H](c1ccc(-c3ccc(OC)cc3)c(OC)c1)[C@@H]1C(=O)N(C)C(=O)[C@@H]12	–	–	?	–	–	–
C=CCn1c(SCc2c(Cl)cccc2Cl)nnc1-c1cccnc1	–	–	–	–	–	-120
COc1cccc(-c2ccc(NC(=O)C3CCCN(Cc4cnc(C)n4C)C3)cc2)c1 (stereo not given)	–	–	–	–	–	?
N#C/C(=C\c1ccc(N2CCOCC2)o1)c1nc2ccccc2[nH]1	–	–	–	63µM	50µM	–
O=C(NCC1CC1)c1cccc2c1C(=O)c1ccc(-c3ccc(OC(F)(F)F)cc3)cc1S2(=O)=O	–	?	–	–	–	–
O=C(Nc1ccc(F)cc1)C(c1ccnc2ccccc12)N1CCN(c2cccc(C(F)(F)F)n2)CC1 (stereo not given)	·	–	–	–	–	·
Cc1cccc(C(=O)Nc2ccc(NC(=O)CN3CCOCC3)cc2)c1	–	–	–	–	–	–
Cc1ccc(NS(=O)(=O)c2cc(Br)cnc2N)c(Cl)c1	–	–	–	–	–	–
Cc1ccc2nc(CCCc3nc4ccc(C)cc4[nH]3)[nH]c2c1	–	–	–	–	–	-79
Cc1ccc(S(=O)(=O)Oc2cccc(/C=N/Nc3ccc(C(=O)O)cc3)c2)cc1	–	56µM	–	–	–	–
O=C1CCN(Cc2ccc(Cl)cc2Cl)C(=O)N1	–	–	–	–	–	–
CC1C(=O)N2CCCc3cc(NC(=O)COc4ccc(Cl)cc4)cc1c32 (stereo not given)	–	–	–	–	–	–
CCOC(=O)C1=C(C)N=C2SC(C)C(=O)N2C1c1ccccc1 (stereo not given)	–	?	–	–	–	-94
